# Test results: the supplement of paper PMC8728848
# The full list was thinned out, with the strongest signals kept by preference.
# B1: Apa (Mycobacterium tuberculosis), Rv1860 (protein)
# chain: MHQVDPNLTRRKGRLAALAIAAMASASLVTVAVPATANADPEPAPPVPTTAASPPSTAAAPPAPATPVAPPPPAAANTPNAQPGDPNAAPPPADPNAPPPPVIAPNAPQPVRIDNPVGGFSFALPAGWVESDAAHFDYGSALLSKTTGDPPFPGQPPPVANDTRIVLGRLDQKLYASAEATDSKAAARLGSDMGEFYMPYPGTRINQETVSLDANGVSGSASYYEVKFSDPSKPNGQIWTGVIGSPAANAPDAGPPQRWFVVWLGTANNPVDKGAAKALAESIRPLVAPPPAPAPAPAEPAPAPAPAGEVAPTPTTPTPQRTLPA
# Columns and labels:
# Assay in all cases: glycan array binding signal (z-score within array); higher = stronger binding
# Conditions in all cases: glycan notation: IUPAC condensed, linker removed
# [1] = biological target: Fuc(a1-2)Gal(b1-3)GalNAc(a1-3)[Fuc(a1-2)]Gal(b1-4)Glc
# Procedure, shortened: (§1)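 Negative Z-scores can be read as non-binding. The Z-score is calculated within each array and then averaged across arrays of one protein sequence at different concentrations or buffers and across linkers. Arrays, 3228 in all, were curated from the Consortium for Functional Glycomics database and kept only where the protein sequence was available.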
# [2] = biological target: Fuc(a1-2)Gal(b1-3)GalNAc(b1-3)Gal
# Procedure, shortened: as §1
# [3] = biological target: Fuc(a1-2)Gal(b1-4)Glc6S
# Procedure, shortened: as §1
# [4] = biological target: Fuc(a1-2)Gal6S(b1-3)GlcNAc6S
# Procedure, shortened: as §1
# [5] = biological target: Fuc(a1-2)Gal6S(b1-4)Glc6S
# Procedure, shortened: as §1
# [6] = biological target: Fuc(a1-2)[Gal(a1-3)]Gal(b1-3)GlcNAc(b1-2)Man(a1-3)[Fuc(a1-2)[Gal(a1-3)]Gal(b1-3)GlcNAc(b1-2)Man(a1-6)]Man(b1-4)GlcNAc(b1-4)[Fuc(a1-6)]GlcNAc
# Procedure, shortened: as §1
# [7] = biological target: Fuc(a1-2)[Gal(a1-3)]Gal(b1-4)[Fuc(a1-3)]Glc
# Procedure, shortened: as §1
# [8] = biological target: Fuc(a1-2)[Gal(a1-3)]Gal(b1-4)[Fuc(a1-3)]GlcNAc
# Procedure, shortened: as §1
# [9] = biological target: Fuc(a1-2)[GalNAc(a1-3)]Gal(b1-3)GalNAc(a1-3)[Fuc(a1-2)]Gal(b1-4)GlcNAc
# Procedure, shortened: as §1
# [10] = biological target: Fuc(a1-2)[GalNAc(a1-3)]Gal(b1-3)GalNAc(b1-3)Gal(a1-4)Gal(b1-4)Glc
# Procedure, shortened: as §1
# [11] = biological target: Fuc(a1-2)[GalNAc(a1-3)]Gal(b1-4)GlcNAc
# Procedure, shortened: as §1
# [12] = biological target: Fuc(a1-3)[Gal(b1-4)]Glc6S
# Procedure, shortened: as §1
# [13] = biological target: Fuc(a1-3)[Gal(b1-4)]GlcNAc(b1-3)Gal(b1-4)[Fuc(a1-3)]GlcNAc
# Procedure, shortened: as §1
# [14] = biological target: Fuc(a1-3)[Gal(b1-4)]GlcNAc6S
# Procedure, shortened: as §1
# [15] = biological target: Fuc(a1-4)GlcNAc
# Procedure, shortened: as §1
# [16] = biological target: Gal(b1-3)GlcNAc(b1-2)Man
# Procedure, shortened: as §1
# [17] = biological target: Gal(b1-3)GlcNAc(b1-2)Man(a1-3)[Gal(b1-3)GlcNAc(b1-2)Man(a1-6)]Man(b1-4)GlcNAc(b1-4)GlcNAc
# Procedure, shortened: as §1
# [18] = biological target: Gal(b1-3)GlcNAc(b1-3)Gal(b1-3)GlcNAc
# Procedure, shortened: as §1
# [19] = biological target: Gal(b1-3)GlcNAc6S
# Procedure, shortened: as §1
# [20] = biological target: Gal(b1-4)GalNAc(b1-3)[Fuc(a1-2)]Gal(b1-4)GlcNAc
# Procedure, shortened: as §1
# [21] = biological target: Gal(b1-4)GlcNAc(a1-6)Gal(b1-4)GlcNAc
# Procedure, shortened: as §1
# [22] = biological target: Gal(b1-4)GlcNAc(b1-2)Man(a1-3)[Gal(b1-4)GlcNAc(b1-2)Man(a1-6)]Man(b1-4)GlcNAc(b1-4)[Fuc(a1-6)]GlcNAc
# Procedure, shortened: as §1
# [23] = biological target: Gal(b1-4)GlcNAc(b1-2)[Gal(b1-4)GlcNAc(b1-4)]Man(a1-3)[GlcNAc(b1-4)][Gal(b1-4)GlcNAc(b1-2)[Gal(b1-4)GlcNAc(b1-6)]Man(a1-6)]Man(b1-4)GlcNAc(b1-4)GlcNAc
# Procedure, shortened: as §1
# [24] = biological target: Gal(b1-4)GlcNAc(b1-3)Gal(b1-3)GlcNAc
# Procedure, shortened: as §1
# [25] = biological target: Gal(b1-4)GlcNAc(b1-3)Gal(b1-4)GlcNAc
# Procedure, shortened: as §1
# [26] = biological target: Gal(b1-4)GlcNAc6P
# Procedure, shortened: as §1
# [27] = biological target: GalNAc(b1-4)GlcNAc(b1-2)Man
# Procedure, shortened: as §1
# [28] = biological target: GalNAc(b1-4)GlcNAc6S
# Procedure, shortened: as §1
# [29] = biological target: GalNAc6S(b1-4)GlcNAc
# Procedure, shortened: as §1
# [30] = biological target: Glc(b1-4)Glc
# Procedure, shortened: as §1
# [31] = biological target: Glc(b1-6)Glc
# Procedure, shortened: as §1
# [32] = biological target: GlcNAc(b1-2)Man(a1-3)[GlcNAc(b1-4)][GlcNAc(b1-2)Man(a1-6)]Man(b1-4)GlcNAc(b1-4)[Fuc(a1-6)]GlcNAc
# Procedure, shortened: as §1
# [33] = biological target: GlcNAc(b1-2)[GlcNAc(b1-4)]Man(a1-3)[GlcNAc(b1-2)Man(a1-6)]Man(b1-4)GlcNAc(b1-4)GlcNAc
# Procedure, shortened: as §1
# [34] = biological target: GlcNAc(b1-2)[GlcNAc(b1-4)]Man(a1-3)[GlcNAc(b1-4)][GlcNAc(b1-2)[GlcNAc(b1-6)]Man(a1-6)]Man(b1-4)GlcNAc(b1-4)[Fuc(a1-6)]GlcNAc
# Procedure, shortened: as §1
# [35] = biological target: GlcNAc(b1-3)Gal(b1-4)GlcNAc(b1-3)[GlcNAc(b1-3)Gal(b1-4)GlcNAc(b1-3)]GalNAc
# Procedure, shortened: as §1
# [36] = biological target: GlcNAc(b1-3)[GlcNAc(b1-6)]GalNAc
# Procedure, shortened: as §1
# [37] = biological target: GlcNAc(b1-6)Gal(b1-4)GlcNAc
# Procedure, shortened: as §1
# [38] = biological target: GlcNAc(b1-6)GalNAc
# Procedure, shortened: as §1
# [39] = biological target: Man(a1-2)Man(a1-6)[Man(a1-3)]Man(a1-6)[Man(a1-2)Man(a1-2)Man(a1-3)]Man
# Procedure, shortened: as §1
# [40] = biological target: Man(a1-6)Man
# Procedure, shortened: as §1
# [41] = biological target: MurNAc(b1-4)GlcNAc
# Procedure, shortened: as §1
# [42] = biological target: Neu5Ac(a2-3)Gal(b1-3)[GlcNAc(b1-6)]GalNAc
# Procedure, shortened: as §1
# [43] = biological target: Neu5Ac(a2-3)Gal(b1-4)GlcNAc(b1-2)Man(a1-3)[Neu5Ac(a2-3)Gal(b1-4)GlcNAc(b1-2)Man(a1-6)]Man(b1-4)GlcNAc(b1-4)GlcNAc
# Procedure, shortened: as §1
# [44] = biological target: Neu5Ac(a2-3)Gal(b1-4)GlcNAc(b1-2)Man(a1-3)[Neu5Ac(a2-3)Gal(b1-4)GlcNAc(b1-2)Man(a1-6)]Man(b1-4)GlcNAc(b1-4)[Fuc(a1-6)]GlcNAc
# Procedure, shortened: as §1
# [45] = biological target: Neu5Ac(a2-3)Gal(b1-4)GlcNAc(b1-2)Man(a1-3)[Neu5Ac(a2-6)Gal(b1-4)GlcNAc(b1-2)Man(a1-6)]Man(b1-4)GlcNAc(b1-4)GlcNAc
# Procedure, shortened: as §1
# [46] = biological target: Neu5Ac(a2-3)Gal(b1-4)[Fuc(a1-3)]GlcNAc(b1-6)[Neu5Ac(a2-3)Gal(b1-3)]GalNAc
# Procedure, shortened: as §1
# [47] = biological target: Neu5Ac(a2-3)Gal6S(b1-4)GlcNAc
# Procedure, shortened: as §1
# [48] = biological target: Neu5Ac(a2-3)Gal6S(b1-4)[Fuc(a1-3)]GlcNAc
# Procedure, shortened: as §1
# [49] = biological target: Neu5Ac(a2-6)Gal(b1-4)GlcNAc(b1-2)Man(a1-3)[Neu5Ac(a2-3)Gal(b1-4)GlcNAc(b1-2)Man(a1-6)]Man(b1-4)GlcNAc(b1-4)GlcNAc
# Procedure, shortened: as §1
# [50] = biological target: Neu5Ac(a2-6)Gal(b1-4)GlcNAc(b1-3)Gal(b1-4)GlcNAc(b1-6)[Gal(b1-3)]GalNAc
# Procedure, shortened: as §1
# [51] = biological target: Neu5Ac(b2-6)GalNAc
# Procedure, shortened: as §1
# [52] = biological target: Neu5Gc(a2-3)Gal(b1-4)Glc
# Procedure, shortened: as §1
binder,measurement,setting,value
B1,glycan array binding signal (z-score),[1],2.08
same,glycan array binding signal (z-score),[2],4.21
same,glycan array binding signal (z-score),[3],-0.06
same,glycan array binding signal (z-score),[4],2.87
same,glycan array binding signal (z-score),[5],1.9
same,glycan array binding signal (z-score),[6],0.338
same,glycan array binding signal (z-score),[7],-0.318
same,glycan array binding signal (z-score),[8],0.273
same,glycan array binding signal (z-score),[9],14.3
same,glycan array binding signal (z-score),[10],5.64
same,glycan array binding signal (z-score),[11],-0.327
same,glycan array binding signal (z-score),[12],0.898
same,glycan array binding signal (z-score),[13],0.272
same,glycan array binding signal (z-score),[14],1.94
same,glycan array binding signal (z-score),[15],-0.036
same,glycan array binding signal (z-score),[16],2.77
same,glycan array binding signal (z-score),[17],-0.376
same,glycan array binding signal (z-score),[18],-0.31
same,glycan array binding signal (z-score),[19],-0.259
same,glycan array binding signal (z-score),[20],5.04
same,glycan array binding signal (z-score),[21],0.281
same,glycan array binding signal (z-score),[22],-0.333
same,glycan array binding signal (z-score),[23],0.024
same,glycan array binding signal (z-score),[24],-0.238
same,glycan array binding signal (z-score),[25],-0.271
same,glycan array binding signal (z-score),[26],-0.455
same,glycan array binding signal (z-score),[27],-0.412
same,glycan array binding signal (z-score),[28],-0.421
same,glycan array binding signal (z-score),[29],2.78
same,glycan array binding signal (z-score),[30],2.25
same,glycan array binding signal (z-score),[31],-0.327
same,glycan array binding signal (z-score),[32],-0.607
same,glycan array binding signal (z-score),[33],-0.083
same,glycan array binding signal (z-score),[34],-0.482
same,glycan array binding signal (z-score),[35],0.26
same,glycan array binding signal (z-score),[36],-0.468
same,glycan array binding signal (z-score),[37],-0.453
same,glycan array binding signal (z-score),[38],-0.174
same,glycan array binding signal (z-score),[39],0.102
same,glycan array binding signal (z-score),[40],-0.69
same,glycan array binding signal (z-score),[41],-0.3
same,glycan array binding signal (z-score),[42],-0.268
same,glycan array binding signal (z-score),[43],-0.603
same,glycan array binding signal (z-score),[44],0.28
same,glycan array binding signal (z-score),[45],-0.452
same,glycan array binding signal (z-score),[46],0.026
same,glycan array binding signal (z-score),[47],-0.642
same,glycan array binding signal (z-score),[48],-0.633
same,glycan array binding signal (z-score),[49],-0.473
same,glycan array binding signal (z-score),[50],-0.533
same,glycan array binding signal (z-score),[51],-0.414
same,glycan array binding signal (z-score),[52],-0.297
